Inconclusive results are not listed. Unmarked numbers belong to inactive results. Calls of active or inactive are those of the source. The call rests on the fitted dose curve; in most records, active means well fitted cell-killing curve with a large enough effect in the repeat runs; inconclusive means weak or mixed curves; inactive means no such curve, though single readings can be large or run the other way.
On the % scale 0 is the no-effect control and ±100 the full control effect.

This assay in a line: qHTS assay to identify small molecule antagonists of the peroxisome proliferator-activated receptor delta (PPARd) signaling pathway - cell viability counter screen (AID 743213). Further: nearly all actives have a fitted effect of over 50% in size. As to conditions: PPARd-bla HEK293H viability, CellTiter-Glo luminescence, 17 h; series mostly up to 62 µM; viability change, negative = cytotoxic: at the top concentration. The source says: U.S. Tox21 Program National Center for Advancing Translational Sciences [NCATS] NIH Chemical Genomics Center [NCGC] U.S. Environmental Protection Agency [EPA] National Institutes of Environmental Health Sciences [NIEHS] National Toxicology Program [NTP] U.S. Food and Drug Administration [FDA] Tox21 Assay Overview: The peroxisome proliferator-activated receptors (PPARs) are lipid-activated transcription factors of the nuclear receptor superfamily with three distinct subtypes namely PPAR alpha, PPAR delta (PPARd) and PPAR gamma. All these subtypes heterodimerizes with Retinoid X receptor (RXR) and have different physiological functions. […] To identify the compounds that inhibit PPAR-delta signaling, GeneBLAzer PPAR delta UAS-bla HEK293H cell line (Invitrogen, Carlsbad, CA, USA) containing a beta-lactamase reporter gene under the control of an Upstream Activator Sequence (UAS) was used to screen the Tox21 compound library. The cytotoxicity of the Tox21 compound library against the PPARd-bla cell line was tested in parallel by measuring the cell viability using CellTiter-Glo assay (Promega, Madison, WI) in the same wells.
Tox21 Assay Protocol Summary: PPARd-bla cells were dispensed at 3000 cells/5uL/well in 1536-well black wall/clear bottom plates using a Multidrop Combi (Thermo Fisher Scientific, Waltham, MA) dispenser. After the assay plates were incubated at 37 C and 5% CO2 for 5 h, 23 nL of compounds dissolved in DMSO, positive controls or DMSO only was transferred to the assay plate by a Pintool station (Kalypsys, San Diego, CA), followed by addition of 1ul L165041 (300 nM, final concentration in the wells). The assay plates were incubated at 37 C for 17 h, and then 1 uL of LiveBLAzerTM B/G FRET substrate was added using a Bioraptr Flying Reagent Dispenser (FRD) workstation (Beckman Coulter, Indianapolis, IN, USA). The assay plates were incubated at room temperature for 2 h and fluorescence intensity was measured by an Envision plate reader (PerkinElmer, Shelton, CT). For cell viability readout that measures cytotoxicity, 3 ul/well of CellTiter-Glo reagent was added into the assay plates using a Bioraptr FRD. After 30 min incubation at room temperature, the luminescence intensity in the plates was measured using a ViewLux plate reader (PerkinElmer).
With `CCN(CC)c1ccccc1`, the “viability change, negative = cytotoxic” value is -4.23%. On to `CC1OC(C)OC(C)O1` (stereo not given), for which the result was inactive. In the case of `CC(Oc1ccc(Cl)cc1Cl)C(=O)O` (stereo not given), the “viability change, negative = cytotoxic” value is 11.2%. For `O=c1[nH]c(=O)[nH]c(=O)[nH]1`, the outcome was inactive. Same read-out and setting: the entry for `CN(C)CCO` is “inactive”. On the same count and under the same terms, the entry for `Cc1ccc(N)cc1Cl` is “inactive”. With `CCC(C)(CC)c1cc(NC(=O)c2c(OC)cccc2OC)on1`, the “viability change, negative = cytotoxic” value is -19.8% [at 80.4 µM]. The same measure, in the same setting: the figure for `CC(C)N1C(=O)c2ccccc2NS1(=O)=O` is -13.8%. For the compound `CCC[CH2][Sn]([Cl])([Cl])[Cl]`, the compound was called inactive. For `CC(=O)C=C(C)C`, the outcome was inactive. As to `CCCCN(CC)C(=O)SCCC`, the result was inactive. With `CCOP(OCC)OCC`, the compound was classed as inactive. Same read-out and setting: in the case of `Cc1ccc([N+](=O)[O-])cc1C` it was “inactive”; in that of `Clc1cccc(Cl)c1Cl`, “inactive”; in that of `CC(C)NC(=O)N1CC(=O)N(c2cc(Cl)cc(Cl)c2)C1=O`, “inactive”. Same read-out and setting: the entry for `Nc1c(Cl)c(Cl)nc(C(=O)O)c1Cl` is “inactive”; for `ClCCBr` it is “inactive”. Same read-out and setting: in the case of `CCOC(=O)c1ccccc1C(=O)OCC` it was “inactive”.

Consider `O=[N+]([O-])c1ccc(Oc2ccc(Cl)cc2Cl)cc1`, for which the call was inactive. Take `Clc1ccccc1Cl`: the outcome was inactive. In the case of `CCCCCCCCCCCC#N`, the result was inactive.

For `CC1C=[C-]C=C1.[C-]#[O+].[C-]#[O+].[C-]#[O+].[Mn]`, the call was inactive.

For the compound `COc1ccc2c3c1O[C@H]1[C@@H](O)C=C[C@H]4[C@@H](C2)N(C)CC[C@@]341`, the compound was classed as inactive.

On to `Cc1cccc([N+](=O)[O-])c1`, for which the result was inactive.

For `Cc1ccccc1O`, the “viability change, negative = cytotoxic” value was 0.244%. Turning to `CC(C)OC(=O)Nc1cccc(Cl)c1`, the outcome was inactive. On the same count and under the same terms, the entry for `O=c1[nH]c2ccccc2c(=O)o1` is “inactive”; for `CC(Br)C(=O)O` (stereo not given) it is “inactive”.

As to `COC(=O)c1ccccc1N`, the “viability change, negative = cytotoxic” value is -4.03%. On the same count and under the same terms, the figure for `CN(N=O)c1ccccc1` is 12.8%; for `CC(C)(C)OOC(=O)c1ccccc1` it is 0.365%. Turning to `NCCc1ccc(O)cc1`, the call was inactive. On the same count and under the same terms, the entry for `CCN(CC)CCO` is “inactive”; for `NCC(O)c1ccc(O)cc1` (stereo not given) it is “inactive”; for `c1ccc(-c2ccccc2)cc1` it is “inactive”. Still for that read-out and setting: the entry for `O=Cc1cccc(Oc2ccccc2)c1` is “inactive”. Consider `Nc1ccc(Cc2ccc(N)cc2)cc1`, for which the “viability change, negative = cytotoxic” value was 16.5%. Consider `COCCl`, for which the compound was called inactive.

Turning to `O=C1CCCN1`, the result was inactive. The same measure, in the same setting: in the case of `C#CC(C)(C)NC(=O)c1cc(Cl)cc(Cl)c1` it was “inactive”.

Values taken from PubChem BioAssay (Tox21).
